Assay results: PubChem BioAssay (EPA / NIEHS)
Records with an inconclusive call do not appear. Active and inactive are the calls of the source. How the source made its calls: active means hit-call score of the fitted dose curve at least 0.9, where 1 is the maximum; inconclusive means response in the unintended direction; inactive means score below 0.9.

These molecules were tested against Cytochrome P450 3A4 (Homo sapiens) (UniProt P08684) (assay: NVS_ADME_hCYP3A4: NovaScreen (NVS) CYP450-related Enzyme Activity (ADME) Assay for human CYP3A4 (AID 2283110)).
Cytochrome P450 3A4 (Homo sapiens), sequence (P08684 whole entry, looked up): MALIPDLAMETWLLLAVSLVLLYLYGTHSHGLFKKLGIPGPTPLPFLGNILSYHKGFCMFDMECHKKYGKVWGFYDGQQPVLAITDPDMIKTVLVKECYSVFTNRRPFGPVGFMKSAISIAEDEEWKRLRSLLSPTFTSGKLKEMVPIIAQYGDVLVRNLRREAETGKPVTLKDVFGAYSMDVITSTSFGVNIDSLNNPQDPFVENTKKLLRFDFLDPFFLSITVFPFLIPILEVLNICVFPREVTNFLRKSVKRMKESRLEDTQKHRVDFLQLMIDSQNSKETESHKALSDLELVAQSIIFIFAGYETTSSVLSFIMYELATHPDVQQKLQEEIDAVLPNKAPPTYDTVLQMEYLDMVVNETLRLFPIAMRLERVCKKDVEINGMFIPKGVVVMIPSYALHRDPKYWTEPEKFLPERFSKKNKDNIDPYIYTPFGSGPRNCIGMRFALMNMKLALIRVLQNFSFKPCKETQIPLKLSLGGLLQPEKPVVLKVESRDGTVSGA
Method in brief: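 Activity is derived from decreased fluorescence intensity relative to acetonitrile, measured 0.33 hour after dosing insect-cell-expressed CYP3A4 in a cell-free format. Screening used 10 uM in duplicate before concentration-response follow-up.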
For `CC1(C)[C@H]2CC[C@]1(C)[C@H](O)C2`, the outcome was “inactive”.
For `O=C1OC2(c3cc(Br)c(O)c(Br)c3Oc3c2cc(Br)c(O)c3Br)c2c(Cl)c(Cl)c(Cl)c(Cl)c21`, the outcome was “inactive”.
In the case of `CC(=O)O[C@]1(C(C)=O)CC[C@H]2[C@@H]3C[C@H](C)C4=CC(=O)CC[C@]4(C)[C@H]3CC[C@@]21C`, the AC50 is reported as 9.97 nM (active).

These molecules were tested against Cytochrome P450 2C19 (Homo sapiens) (UniProt P33261) (assay: NVS_ADME_hCYP2C19: NovaScreen (NVS) CYP450-related Enzyme Activity (ADME) Assay for human CYP2C19 (AID 2283113);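 on AC50: potency for inhibition seen as loss of fluorescent signal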).
Experimental: NVS_ADME_hCYP2C19 is a biochemical, single-readout assay that uses extracted gene-proteins from insect cells in a cell-free assay. Measurements were taken 1 hour after chemical dosing in a 96-well plate.NVS_ADME_hCYP2C19 is one of one assay component(s) measured or calculated from the NVS_ADME_hCYP2C19 assay. It is designed to make measurements of enzyme activity, a form of enzyme reporter, as detected with fluorescence intensity signals by Fluorescence technology.Data from the assay component NVS_ADME_hCYP2C19 was analyzed into 1 assay endpoint. This assay endpoint, NVS_ADME_hCYP2C19, was analyzed in the positive analysis fitting direction relative to Acetonitrile as the negative control and baseline of activity. Using a type of enzyme reporter, loss-of-signal activity can be used to understand changes in the enzymatic activity as they relate to the gene CYP2C19. Furthermore, this assay endpoint can be referred to as a primary readout, because this assay has produced multiple assay endpoints where this one serves a enzymatic activity function. To generalize the intended target to other relatable targets, this assay endpoint is annotated to the cyp intended target family, where the subfamily is xenobiotic metabolism.
Binding assays used specific radioligands (tritiated, iodinated) with non-radioactive competitive displacement ligands in agonist or antagonist protocols (as indicated) and various reference compounds and inhibitors to titrate specific binding to receptors and transporters. Most enzyme assays (CYPs, kinases, phosphatases, proteases, HDACs) used recombinant protein and specific substrates (fluorescence mostly, some colorimetric and radioactive) and inhibitors, followed by a biochemical separation of substrate and product. All assays for the biochemical HTS were initially run in duplicate at a single concentration (10 uM for CYP450 assays and 25 uM for all others). […] Each assay was run with positive and negative controls, and concurrent controls on every plate. The follow-up (secondary) screen tested active chemical-pairs in concentration series, as well as a few additional assays not tested in the primary screen, some selected negative inactives, and several cases re-run in the concentration series for confirmatory purposes.
`O=C1OC2(c3cc(Br)c(O)c(Br)c3Oc3c2cc(Br)c(O)c3Br)c2c(Cl)c(Cl)c(Cl)c(Cl)c21` was tested, and the AC50 was 196 nM (active).
With `Nc1ccc(F)c([N+](=O)[O-])c1` the AC50 was 66.2 nM (active).
With `O=P(c1ccccc1)(c1ccccc1)c1ccccc1` the AC50 was 12.1 nM (active).
`CCn1c2ccccc2c2cc(N)ccc21` was tested, and the AC50 was 2030 nM (active).
With `CC(=O)O[C@]1(C(C)=O)CC[C@H]2[C@@H]3C[C@H](C)C4=CC(=O)CC[C@]4(C)[C@H]3CC[C@@]21C` the AC50 was 2500 nM (active).
With `c1ccc2sc(SN(C3CCCCC3)C3CCCCC3)nc2c1` the outcome was “inactive”.
